Experimental data as given in PubChem BioAssay (NCI).
The panel holds about 79,000 compounds, 15% with a hit somewhere; the sample as a whole holds those more often. A number with no mark means an inactive call. Calls of active or inactive are those of the source. Cut-off read from the data, not from the text of the source: active = growth inhibition above about 70%; inactive = the rest.

Experiment: NCI Yeast Anticancer Drug Screen. Data for the CLN2oe strain (AID 163);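 note: 0% = growth of vehicle-only control cultures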
Conditions: S. cerevisiae CLN2oe strain, stronger effect = higher value
Protocol: Growth inhibition of yeast strains with defined genetic alterations is measured as a screen for potential anti-cancer activity. Selected strains with alterations in DNA damage repair or cell cycle control were exposed to compounds and growth inhibition was measured relative to vehicle treated controls. The strain used in this assay is CLN2oe

SMILES | growth inhibition (at 1.2 µM) | growth inhibition (at 3.7 µM) | growth inhibition (at 11.0 µM) | growth inhibition (at 33.0 µM) | growth inhibition (at 100.0 µM)
O=S(=O)(O)c1ccc2c(N=Nc3c(O)ccc4ccccc34)cccc2c1 | -1% | -4% | -3% | 14% | 74% (active)
OC(c1ccc(Br)cc1)(c1cccs1)C1CC1 (stereo not given) | 6% | 2% | 26% | 96% (active) | 96% (active)
CC(=O)CC[N+](C)(C)C | 17% | 28% | 31% | 31% | 36%
COC1=C(N=[N+]=[N-])C(=O)c2ncccc2C1=O | -5% | 13% | 26% | 69% | 95% (active)
O=C(CCCN1CCC2(CC1)OC(=O)N(c1ccccc1)C2=O)c1ccccc1 | 45% | 63% | 72% (active) | 71% (active) | 76% (active)
CCC(C)/C(C)=N/NC(N)=O (stereo not given) | -7% | 0% | 0% | -6% | -5%
CC[C@@]1(OC(=O)CN(C)C)C(=O)OCc2c1cc1n(c2=O)Cc2cc3ccccc3nc2-1 | -7% | 2% | 31% | 73% (active) | 87% (active)
CN(C)CCNC(=O)c1cccc2nc3c4ccccc4c4ccccc4c3nc12 | 0% | -3% | 29% | 97% (active) | 92% (active)
